# The list is not random: actives were taken first. Their share in the collection is about 21%.
# Pf growth 96h: inhibits malaria parasite growth, 96 h; 320,000 compounds, 6.9% hits; P. falciparum luciferase reporter growth, 96 h; Potency, µM (series often up to 28.7 µM), for inactives: at the highest dose activity change, negative = inhibition, usual class: inhibitors; further: potency means the concentration at half of the fitted maximal effect; on the % scale 0 is the no-effect control and ±100 the full control effect
#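 Cell-based qHTS: luciferase-tagged P. falciparum in erythrocytes (2% hematocrit, 0.05% parasitemia final) incubated with compounds for 96 hours, 37 C, 5% CO2; luciferase detection reagent then added and luminescence measured.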
# Shiga inhibitor: blocks Shiga toxin action in Vero cells; inhibition, % at 38.7 µM; 290,000 compounds, 9.2% hits; Vero cells, Shiga toxin protein synthesis inhibition reporter; AID 2315; in the data active means inhibition mostly above about 28%, no sharp cut-off; inactive means mostly below about 43%; further: 0% is about no effect
# CHX counter: counter-screen hit for Shiga toxin inhibitors, cycloheximide; cell reporter, cycloheximide protein synthesis inhibition counterscreen; 300,000 compounds, 12% hits; max response, %; AID 2314; in the data active means max response mostly above about 13%, no sharp cut-off; inactive means mostly below about 14%; further: read at 38.3 µM for the half of the compounds with a filed dose; 0% is about no effect
# SARS PLP yeast: SARS-CoV PLP inhibition in yeast | S. cerevisiae expressing SARS-CoV PLpro, growth rescue | Potency, µM (highest dose often 32.9 µM), without a hit: top-dose activity, positive = growth rescue, most hits filed as activators | 330,000 compounds, 0.19% hits | AID 485353; calls by dose curve; further: potency means the concentration at half of the fitted maximal effect; 0% is about no effect; nearly all actives have a fitted effect of over 55% in size
# Pf growth 48h: inhibits P. falciparum growth in the first generation, 48 h | Potency, µM (series often up to 28.7 µM), for inactives: top-dose activity change, negative = inhibition, actives largely listed as inhibitors | 310,000 compounds, 5.9% hits | P. falciparum luciferase growth in erythrocytes, 48 h; further: potency means the concentration at half of the fitted maximal effect; on the % scale 0 is the no-effect control and ±100 the full control effect
#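 Cell-based growth assay: transgenic P. falciparum expressing firefly luciferase, cultured in red cells within RPMI 1640 containing 0.5% w/v Albumax, 24 mM bicarbonate and gentamycin. A drop in luciferase activity indicates inhibition.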
# NS1 inh: influenza NS1 inhibition. Potency, µM (highest dose often 46.1 µM), without a hit: at the top dose activity, positive = more growth. 270,000 compounds, 0.4% hits. AID 2326; calls by dose curve; further: potency means the concentration at half of the fitted maximal effect; actives are rising curves; nearly all actives have a fitted effect of over 50% in size
#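 In this qHTS, NS1 from influenza A is expressed in budding yeast, where it slows growth. Cells are switched from glucose to 2% galactose medium (pH 6.0, -URA), treated with compound, and growth recovery is read at OD600.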
# The depositor's hits bear a star; i = inactive; ? = inconclusive; · = no result shown; [ ] = another dose, or the depositor's remark. Unless noted, the call rests on the fitted dose curve; in most records, active means well fitted inhibition curve with a large enough effect; inconclusive means small, poorly fitted or top-dose-only effect, or another doubt; inactive means no such curve, though single readings can be large or run the other way.
SMILES,Pf growth 96h,Shiga inhibitor,CHX counter,SARS PLP yeast,Pf growth 48h,NS1 inh
Clc1ccc(-c2nc(/C=N/N3CCOCC3)c3ccccn23)cc1,157%,63,30*,1%,61%,·
O=c1c2ccccc2nc(Cc2ccccc2)n1-c1ccccc1,?,18,19*,0%,11%,-4%
CCCOc1ccc(C(C)=O)cc1CSc1nc(O)cc(=O)[nH]1,0.93µM*,2,9,11%,·,?
Cc1noc(C)c1COc1ccc(C(=O)Nc2ccccn2)cc1,?,89*,44*,-4%,12%,-26%
CCOC(=O)C(Cc1ccccc1)C(=O)NCc1ccccc1 (configuration not stated),3.3µM*,2,-2,-2%,21%,-12%
CC(=O)Nc1ccc2c(c1)nc1n2CCSC1,24%,-42,1,-8%,·,2%
Cc1ccc(-c2cc(C(F)F)nc(NCc3cccs3)n2)cc1,2.6µM*,9,0,-19%,11%,-8%
c1ccc2c(c1)C(=Nn1cnnc1)c1ccccc1-2,12µM*,20,-1,0%,3%,-36%
COc1cc(NC(=O)C(=O)NCCN2CCNCC2)c(OC)cc1Cl,?,18,4,5%,14%,·
Cc1ccc(CNC(=O)CN2CCN(Cc3ccc(C)cc3)C2=O)cc1,2.9µM*,-9,-3,4%,·,-10%
CN[C@H](CC(C)C)C(=O)N[C@H]1C(=O)N[C@@H](CC(N)=O)C(=O)N[C@H]2C(=O)N[C@H]3C(=O)N[C@H](C(=O)N[C@H](C(=O)O)c4cc(O)cc(O)c4-c4cc3ccc4O)[C@H](O)c3ccc(c(Cl)c3)Oc3cc2cc(c3O[C@@H]2O[C@H](CO)[C@@H](O)[C@H](O)[C@H]2O[C@H]2C[C@](C)(N)[C@H](O)[C@H](C)O2)Oc2ccc(cc2Cl)[C@H]1O,·,·,·,·,·,-12%
CSc1nc(=S)c2[nH]c(=S)[nH]c2[nH]1,17%,-6,-3,3%,-28%,?
Cc1c(C)n(C)c2ccc(C(=O)N3CCN(c4ccccn4)CC3)cc12,7%,22,-4,-3%,10µM*,-1%
COc1ccccc1NC(=O)Nc1ccc(-n2ccc(C(F)(F)F)n2)cc1,?,123*,42*,-1%,?,-2%
CCOc1cc(/C=N/N=C2/NC(=O)C(CC(=O)O)S2)ccc1OCc1ccc(Cl)cc1Cl (configuration not stated),13%,24,-2,-1%,-11%,1%
C[C@H](CO)N1C[C@H](C)[C@@H](CN(C)C(=O)Nc2ccc3c(c2)OCO3)Oc2ccc(NC(=O)NC3CCCCC3)cc2C1=O,·,·,·,-7%,·,·
Cc1ccc(N=Nc2ccc(C)cc2NC(=O)Nc2ccccc2F)cc1,?,34,46*,-2%,?,-5%
COc1ccccc1NC(=O)Nc1ccc(CC#N)cc1,82%,43*,25*,-2%,95%,-7%
Cc1ccc2c(c1)[C@H]1[C@H](CO2)[C@H](c2ccccc2)[C@]2(C)C(=O)N(Cc3ccccc3)CC(=O)N12,·,·,·,-6%,·,·
Cc1cccc(NC(=O)c2cnn3ccccc23)c1C,135%,78*,50*,1%,107%,4%
CN1CCc2sc(NC(=O)Cc3ccccc3)c(C(=O)Nc3ccc(Cl)cc3)c2C1,·,4,-3,·,·,·
Cc1ccccc1NC(=O)Cn1nnc(-c2ccc(N3CCOCC3)cc2)n1,·,38,8,1%,126%,-5%
Cc1cc(-c2nsc(=O)o2)c(S(C)(=O)=O)s1,136%,-4,-1,-3%,3%,-82%
CN(CC(=O)Nc1ccccc1Cl)C(=O)CSc1nncn1C,11%,·,·,-2%,0%,·
CCCSCCCNC(=O)Cn1c(=O)c2cccn2c2ccccc21,?,-9,-12,-1%,7%,-3%
SMILES,Pf growth 96h,Shiga inhibitor,CHX counter,SARS PLP yeast,Pf growth 48h,NS1 inh
COc1cccc(NC(=O)CSc2nnc3ccc(-c4ccncc4)nn23)c1,5%,·,·,0%,8%,·
N#CCC(=O)N/N=C/c1cn(Cc2ccc(Cl)c(Cl)c2)c2ccccc12,?,-18,1,1%,?,6%
CCOc1ccc(C(=O)NC(C(=O)NCC(c2cccs2)N(C)C)C(C)C)cc1 (configuration not stated),?,·,·,-3%[6.58 µM],-24%,·
COc1cc(C(=O)NCCOc2cc(C)cc(C)c2)c(Br)c(OC)c1OC,13µM*,-13,-1,-15%,-11%,-15%
CC(C)/C=C1\CC/C(=C\c2cccnc2)C1=O,158%,124*,78*,-12%,?,·
Cc1ccsc1C(=O)OCc1nc2ccccc2c(=O)[nH]1,·,61*,58*,-16%,58%,-56%
O=C(O)CCc1ccc(S(=O)(=O)Nc2ccccc2N2CCCCC2)cc1,·,·,·,-9%,·,·
Cc1cccc(Nc2nc(N)nc(CN3CCC(C(N)=O)CC3)n2)c1C,·,9,-2,1%,-3%,-2%
CC(=O)c1cc(C#N)c(N2CCCC2)nc1C,42%[5.75 µM],23,2,0%,-7%,·
Cc1ccccc1-c1nc2cc(Cl)ccc2o1,148%,87,38*,?,94%,-7%
C/C(CC(=O)Nc1ccc(Cl)c(C(F)(F)F)c1)=N\NC(=O)c1cnccn1,-8%,74*,41*,-1%,?,9%
CN1C(=O)/C(=C/c2cccc(Cl)c2)Sc2ccc(C(=O)NCc3cccnc3)cc21,?,-4,4,-10%,9.3µM*,·
COc1ccc(-n2c(=O)c(CCC(=O)NCCc3ccccc3F)nc3ccccc32)cc1,?,·,·,-4%,?,·
CC(=O)Nc1ccc(NC(=O)CSc2nc(N)c(NC(=O)c3ccccc3F)c(=O)[nH]2)cc1,12µM*,-4,20,-8%,?,-2%
CCN(CC)S(=O)(=O)c1cc(C(=O)Nc2cccnc2Cl)ccc1Cl,12%,-13,5,2%,-2%,-8%
CC(OC(=O)CC1CCCCC1)C(=O)Nc1cccc(C#N)c1 (configuration not stated),8%,·,·,2%,?,·
Cc1noc(C)c1CSCC(=O)N(C)CC(=O)Nc1ccccc1Cl,?,-2,1,2%,8%,-8%
Nc1nonc1-n1nnc(C(=O)N/N=C/c2c(F)cccc2Cl)c1-c1ccc2c(c1)OCO2,6.6µM*,-1,0,1%,13µM*,14%
CCCCn1c(N)c(N(CC(C)C)C(=O)C2CCN(C(=O)c3ccc(F)cc3)CC2)c(=O)[nH]c1=O,?,-2,5,-4%,-4%,-4%

# Screens: PubChem BioAssay, National Center for Advancing Translational Sciences (NCATS)
